# Experimental data published in PubChem BioAssay AID720664 (National Center for Advancing Translational Sciences (NCATS), 2013).
# Inconclusive results are not listed. A call without a number means that no potency is given here. Active and inactive are the calls of the source. Calls follow the shape of the dose curve; as a rule, active = well fitted inhibition curve with a large enough effect; inconclusive = small, poorly fitted or top-dose-only effect; inactive = flat fitted curve, though single readings scatter.
# Molecular target: Galactokinase (Homo sapiens) (UniProt P51570)
# Test: qHTS for Inhibitors of Human Galactokinase (GALK): SAR round 3
# Conditions: ADP detection luminescence, 1 h; series mostly up to 57.5 µM
# From the text: Inherited deficiency of galactose-1-phosphate uridyltransferase (GALT) can result in a potentially lethal disorder called Classic Galactosemia (OMIM 230400). Several lines of evidence indicate that an elevated level of galactose-1-phosphate (gal-1-p), the product of galactokinase (GALK), is a major, if not sole, pathogenic mechanism in patients with classic galactosemia. Therefore, finding inhibitors of GALK is a potential novel therapy for this inherent metabolic disease and is the long term goal of this project. Active compounds observed in the qHTS GALK assay (AID: 1868) were cherry picked and re-screened for validation. GALK (provided by Kent Lai) was assayed using ATP and D-(+)-Galactose (Sigma-Aldrich cat# G0750) as substrates. Promega ADP-Glo technology was used to detect the ADP product formed after the kinase reaction. Kinase reactions with and without GALK were used as negative and positive controls together with Protein Tyrosine Phosphatase CD45 inhibitor (EMD Bioscience cat# 540215) which is shown to inhibit GALK activity. Decrease in activity corresponds to inhibition of the enzyme, the desired outcome for this assay. NIH Molecular Libraries Probe Production Network [MLPCN] NIH Chemical Genomics Center [NCGC] Grant: MH085689-01 PI Name: Kent Lai, University of Utah
# Three uL/well of ATP-buffer solution (35 uM ATP, 20mM HEPES pH8.0, 5 mM MgCl2, 60 mM NaCl, 1 mM DTT, 0.01% BSA final concentration) was dispensed into 1536-well, assay plates (Greiner, solid white medium-binding plates) with Aurora Discovery BioRAPTR Flying Reagent Dispenser (FRD; Beckton-Dickenson). Compound and control solution (23 nL) was transferred to the assay plate using the Kalypsys 1536-pin tool apparatus. One uL/well GALK-galactose solution (5 nM GALK, 100 uM galactose, 20 mM HEPES pH8.0, 5 mM MgCl2, 60 mM NaCl, 1 mM DTT, 0.01% BSA final concentration) was then added using the FRD yielding a total kinase reaction volume of 4 uL/ well. After 1 hour of room temperature incubation, 4 uL Kinase-Glo Plus reagent was added for a final assay volume of 8 uL/well. Luminescence was detected with the ViewLux plate reader (Perkin Elmer, Waltham, MA) after 2 min incubation using a 1 sec exposure time and 2x binning.
# Galactokinase (Homo sapiens), sequence (P51570 whole entry, looked up): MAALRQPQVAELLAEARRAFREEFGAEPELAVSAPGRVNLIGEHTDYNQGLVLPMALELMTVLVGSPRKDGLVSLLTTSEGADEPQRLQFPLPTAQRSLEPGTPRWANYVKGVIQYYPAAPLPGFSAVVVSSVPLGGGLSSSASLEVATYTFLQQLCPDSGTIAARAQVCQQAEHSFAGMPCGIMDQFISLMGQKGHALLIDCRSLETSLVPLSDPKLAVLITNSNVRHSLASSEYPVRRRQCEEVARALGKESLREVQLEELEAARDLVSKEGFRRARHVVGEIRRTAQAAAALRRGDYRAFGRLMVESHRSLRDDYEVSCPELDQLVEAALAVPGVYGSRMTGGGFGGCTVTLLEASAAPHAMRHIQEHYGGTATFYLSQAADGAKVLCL
row,SMILES,Potency
1,CC1(C)CC(=O)C2=C(C1)NC(Nc1nc3ccccc3o1)=NC21CCCCC1,inactive
2,O=C1CCCC2=C1C1(CCCC1)N=C(Nc1nc3cc(-c4ccccc4)ccc3o1)N2,inactive
3,O=C1CCCC2=C1C(c1cccc(F)c1)N=C(Nc1nc3ccccc3o1)N2 (stereo not given),inactive
4,O=C1CCCC2=C1C(c1ccc(F)cc1)N=C(Nc1nc3ccccc3o1)N2 (stereo not given),inactive
5,O=C1CCCC2=C1C(c1[nH]ncc1Cl)N=C(Nc1nc3c(Cl)cccc3o1)N2 (stereo not given),inactive
6,O=C1CCCC2=C1C(c1cccnc1Cl)N=C(Nc1nc3ccccc3o1)N2 (stereo not given),inactive
7,CNC(=O)C1=C(C)NC(Nc2nc3ccccc3o2)=NC12CCCC2,inactive
8,O=C1CCCC2=C1C(c1cccc(Oc3ccccc3)c1)N=C(Nc1nc3ccccc3o1)N2 (stereo not given),inactive
9,O=C1CCCC2=C1C(c1[nH]ncc1Cl)NC(=S)N2 (stereo not given),inactive
10,Nc1ncc(S(=O)(=O)N2CCOCC2)s1,inactive
11,CC1=C(C(=O)n2ccc3ccccc32)C(c2ccccc2Br)N=C(Nc2nc3ccccc3o2)N1 (stereo not given),inactive
12,O=C1CCCC2=C1C(c1ccc(Cl)cc1)N=C(Nc1nc3ccccc3o1)N2 (stereo not given),inactive
13,CC1=C(C(=O)Nc2nncs2)C(c2[nH]ncc2Cl)N=C(Nc2nc3ccccc3o2)N1 (stereo not given),12.2 µM (active)
14,O=C1CCCC2=C1C(c1cccnc1)N=C(Nc1nc3ccccc3o1)N2 (stereo not given),inactive
15,Cn1ncc(Cl)c1C1N=C(Nc2nc3ccccc3o2)NC2=C1C(=O)CCC2 (stereo not given),inactive
16,O=C1CCCC2=C1C(c1ccccc1Cl)N=C(Nc1ncc(-c3ccccc3)o1)N2 (stereo not given),inactive
17,COc1cccc(C2N=C(Nc3nc4ccccc4o3)NC3=C2C(=O)CCC3)c1 (stereo not given),inactive
18,CC1=C(C(=O)Nc2noc3ccccc23)C(c2nn(C)cc2Cl)N=C(Nc2nc3ccccc3o2)N1 (stereo not given),inactive
19,CC1(C)N=C(Nc2nc3ccccc3o2)NC2=C1C(=O)CCC2,inactive
20,CC1=C(C(=O)Nc2noc3ccccc23)C2(CCCC2)N=C(Nc2nc3ccccc3o2)N1,inactive

row,SMILES,Potency
1,O=C1CCCC2=C1C(c1[nH]ncc1Cl)N=C(Nc1nc3ccc(Cl)cc3o1)N2 (stereo not given),inactive
2,O=C1NC2=C(C(=O)CCC2)C(c2ccccc2Cl)N1 (stereo not given),inactive
3,CC1=C(C(=O)Nc2nc3ccccc3s2)C(c2[nH]ncc2Cl)N=C(Nc2nc3ccccc3o2)N1 (stereo not given),inactive
4,O=C1CCCC2=C1C(c1[nH]ncc1Cl)N=C(Nc1nc3cc([S+](=O)([O-])N4CCCC4)ccc3o1)N2 (stereo not given),inactive
5,O=C1CCCC2=C1C(c1ccccc1Cl)N=C(c1ccccn1)N2 (stereo not given),inactive
6,Cc1cc(NC2=NC(c3[nH]ncc3Cl)C3=C(CCCC3=O)N2)no1 (stereo not given),inactive
7,O=C1CCCC2=C1C(c1[nH]ncc1Cl)NC(=NCc1cccs1)N2 (stereo not given),inactive
8,O=C1CCCC2=C1C(c1[nH]ncc1Cl)N=C(Nc1nccs1)N2 (stereo not given),inactive
9,O=C1CCCC2=C1C(c1[nH]ncc1Cl)N=C(c1nc3ccccc3o1)N2 (stereo not given),inactive
10,COc1ccccc1C1N=C(Nc2nc3ccccc3o2)NC2=C1C(=O)CCC2 (stereo not given),inactive
11,Cc1nc(CN=C2NC3=C(C(=O)CCC3)C(c3[nH]ncc3Cl)N2)cs1 (stereo not given),inactive
12,O=C1CCCC2=C1C(c1[nH]ncc1Cl)NC(=NCc1ccncc1)N2 (stereo not given),inactive
13,Cn1cnc(CN=C2NC3=C(C(=O)CCC3)C(c3[nH]ncc3Cl)N2)c1 (stereo not given),inactive
14,O=C1CCCC2=C1C(c1[nH]ncc1Cl)NC(=NCc1cccnc1)N2 (stereo not given),inactive
15,O=C1CCCC2=C1C1(CCCOC1)N=C(Nc1nc3ccccc3o1)N2 (stereo not given),inactive
16,O=C1CCCC2=C1C(c1[nH]ncc1Cl)N=C(Nc1nc3cc([S+](=O)([O-])N4CCOCC4)ccc3o1)N2 (stereo not given),inactive
17,CC1=C(C(=O)Nc2nc3ccccc3s2)C(c2nn(C)cc2Cl)N=C(Nc2nc3ccccc3o2)N1 (stereo not given),inactive
18,CC1=C(C(=O)Nc2ccc(Cl)cc2)C(c2ccccc2Br)N=C(Nc2nc3ccccc3o2)N1 (stereo not given),inactive
19,O=C1CCCC2=C1[C@@]1(CCC(c3ccccc3)C1)N=C(Nc1nc3ccccc3o1)N2 (stereo not given in full),inactive
20,N#CC1=C(Nc2nc3ccccc3o2)OC2=C(C(=O)CCC2)C1c1[nH]ncc1Cl (stereo not given),inactive
